Source: ChEMBL document CHEMBL1961873, “Compounds: GSK PKIS; Assays: Nanosyn kinase panel” (2012)

How the values were obtained:
[1] = biological target: Tyrosine-protein kinase SYK (Homo sapiens) (UniProt P43405); details: at 1 µM
[2] = biological target: T1, Tyrosine-protein kinase Tec (Homo sapiens) (UniProt P42680); details: at 0.1 µM
T1 sequence (whole entry): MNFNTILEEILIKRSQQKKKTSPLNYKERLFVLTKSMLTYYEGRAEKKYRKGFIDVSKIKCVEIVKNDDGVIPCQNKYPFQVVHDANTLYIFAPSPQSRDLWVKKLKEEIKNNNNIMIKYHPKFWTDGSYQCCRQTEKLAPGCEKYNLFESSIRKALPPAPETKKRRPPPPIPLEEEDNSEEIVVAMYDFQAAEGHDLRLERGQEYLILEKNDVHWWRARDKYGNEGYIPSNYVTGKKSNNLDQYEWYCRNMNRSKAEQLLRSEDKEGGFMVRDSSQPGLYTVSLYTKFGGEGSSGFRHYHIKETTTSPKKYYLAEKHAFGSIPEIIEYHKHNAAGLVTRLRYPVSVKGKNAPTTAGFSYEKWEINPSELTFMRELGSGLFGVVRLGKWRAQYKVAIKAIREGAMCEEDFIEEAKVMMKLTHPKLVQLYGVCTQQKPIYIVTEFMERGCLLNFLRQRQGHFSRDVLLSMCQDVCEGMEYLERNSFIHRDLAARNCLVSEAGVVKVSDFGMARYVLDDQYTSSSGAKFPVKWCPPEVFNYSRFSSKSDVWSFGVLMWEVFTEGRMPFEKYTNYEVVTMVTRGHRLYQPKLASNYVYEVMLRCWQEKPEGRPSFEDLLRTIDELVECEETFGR

[3] = biological target: T1, Tyrosine-protein kinase Tec (Homo sapiens); details: at 1 µM
[4] = biological target: Angiopoietin-1 receptor (Homo sapiens) (UniProt Q02763); details: at 0.1 µM
[5] = biological target: Angiopoietin-1 receptor (Homo sapiens) (UniProt Q02763); details: at 1 µM
[6] = biological target: T2, Non-receptor tyrosine-protein kinase TNK1 (Homo sapiens) (UniProt Q13470); details: at 0.1 µM
T2 sequence (whole entry): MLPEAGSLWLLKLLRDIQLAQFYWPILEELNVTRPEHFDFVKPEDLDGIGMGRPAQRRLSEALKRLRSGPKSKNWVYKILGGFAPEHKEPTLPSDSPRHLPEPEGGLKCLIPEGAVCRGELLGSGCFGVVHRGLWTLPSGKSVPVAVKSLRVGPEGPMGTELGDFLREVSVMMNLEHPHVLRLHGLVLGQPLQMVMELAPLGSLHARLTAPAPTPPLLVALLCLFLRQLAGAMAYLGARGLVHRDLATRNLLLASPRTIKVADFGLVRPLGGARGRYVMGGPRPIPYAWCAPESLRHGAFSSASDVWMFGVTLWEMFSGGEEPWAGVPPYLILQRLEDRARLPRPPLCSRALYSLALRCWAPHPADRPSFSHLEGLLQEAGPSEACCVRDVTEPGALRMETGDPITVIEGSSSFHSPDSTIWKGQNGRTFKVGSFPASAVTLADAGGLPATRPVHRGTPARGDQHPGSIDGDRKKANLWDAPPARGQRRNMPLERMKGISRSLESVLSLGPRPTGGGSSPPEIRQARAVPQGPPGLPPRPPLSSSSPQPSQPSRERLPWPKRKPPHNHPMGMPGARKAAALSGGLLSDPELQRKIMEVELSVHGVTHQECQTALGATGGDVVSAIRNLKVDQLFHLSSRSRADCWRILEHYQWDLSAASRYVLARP

[7] = biological target: T2, Non-receptor tyrosine-protein kinase TNK1 (Homo sapiens); details: at 1 µM
[8] = biological target: Activated CDC42 kinase 1 (Homo sapiens) (UniProt Q07912); details: at 0.1 µM
[9] = biological target: Activated CDC42 kinase 1 (Homo sapiens) (UniProt Q07912); details: at 1 µM
[10] = biological target: High affinity nerve growth factor receptor (Homo sapiens) (UniProt P04629); details: at 0.1 µM
[11] = biological target: High affinity nerve growth factor receptor (Homo sapiens) (UniProt P04629); details: at 1 µM
[12] = biological target: BDNF/NT-3 growth factors receptor (Homo sapiens) (UniProt Q16620); details: at 0.1 µM
[13] = biological target: BDNF/NT-3 growth factors receptor (Homo sapiens) (UniProt Q16620); details: at 1 µM
[14] = biological target: NT-3 growth factor receptor (Homo sapiens) (UniProt Q16288); details: at 0.1 µM
[15] = biological target: NT-3 growth factor receptor (Homo sapiens) (UniProt Q16288); details: at 1 µM
[16] = biological target: T3, Tyrosine-protein kinase TXK (Homo sapiens) (UniProt P42681); details: at 0.1 µM
T3 sequence (whole entry): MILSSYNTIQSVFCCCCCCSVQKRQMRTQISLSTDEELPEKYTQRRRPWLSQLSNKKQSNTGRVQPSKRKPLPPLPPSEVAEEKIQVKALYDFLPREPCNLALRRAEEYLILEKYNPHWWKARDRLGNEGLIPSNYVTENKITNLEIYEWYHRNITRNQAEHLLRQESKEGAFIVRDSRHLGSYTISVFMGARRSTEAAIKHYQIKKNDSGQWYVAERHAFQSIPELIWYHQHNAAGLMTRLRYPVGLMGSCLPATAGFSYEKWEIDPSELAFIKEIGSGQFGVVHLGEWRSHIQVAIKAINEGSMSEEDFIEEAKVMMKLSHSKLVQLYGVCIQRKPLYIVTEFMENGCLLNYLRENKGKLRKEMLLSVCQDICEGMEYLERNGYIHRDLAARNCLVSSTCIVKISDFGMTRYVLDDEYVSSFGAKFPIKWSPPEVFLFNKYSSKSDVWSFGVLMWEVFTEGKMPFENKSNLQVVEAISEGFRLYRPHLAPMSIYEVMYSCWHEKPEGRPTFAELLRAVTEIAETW

[17] = biological target: T3, Tyrosine-protein kinase TXK (Homo sapiens); details: at 1 µM
[18] = biological target: Non-receptor tyrosine-protein kinase TYK2 (Homo sapiens) (UniProt P29597); details: at 0.1 µM;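 note: each value is a mean of the inhibition readings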
[19] = biological target: T4, Dual specificity protein kinase TTK (Homo sapiens) (UniProt P33981); details: at 1 µM;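 note: reported figures are mean TTK inhibition at 1 µM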
T4 sequence (whole entry): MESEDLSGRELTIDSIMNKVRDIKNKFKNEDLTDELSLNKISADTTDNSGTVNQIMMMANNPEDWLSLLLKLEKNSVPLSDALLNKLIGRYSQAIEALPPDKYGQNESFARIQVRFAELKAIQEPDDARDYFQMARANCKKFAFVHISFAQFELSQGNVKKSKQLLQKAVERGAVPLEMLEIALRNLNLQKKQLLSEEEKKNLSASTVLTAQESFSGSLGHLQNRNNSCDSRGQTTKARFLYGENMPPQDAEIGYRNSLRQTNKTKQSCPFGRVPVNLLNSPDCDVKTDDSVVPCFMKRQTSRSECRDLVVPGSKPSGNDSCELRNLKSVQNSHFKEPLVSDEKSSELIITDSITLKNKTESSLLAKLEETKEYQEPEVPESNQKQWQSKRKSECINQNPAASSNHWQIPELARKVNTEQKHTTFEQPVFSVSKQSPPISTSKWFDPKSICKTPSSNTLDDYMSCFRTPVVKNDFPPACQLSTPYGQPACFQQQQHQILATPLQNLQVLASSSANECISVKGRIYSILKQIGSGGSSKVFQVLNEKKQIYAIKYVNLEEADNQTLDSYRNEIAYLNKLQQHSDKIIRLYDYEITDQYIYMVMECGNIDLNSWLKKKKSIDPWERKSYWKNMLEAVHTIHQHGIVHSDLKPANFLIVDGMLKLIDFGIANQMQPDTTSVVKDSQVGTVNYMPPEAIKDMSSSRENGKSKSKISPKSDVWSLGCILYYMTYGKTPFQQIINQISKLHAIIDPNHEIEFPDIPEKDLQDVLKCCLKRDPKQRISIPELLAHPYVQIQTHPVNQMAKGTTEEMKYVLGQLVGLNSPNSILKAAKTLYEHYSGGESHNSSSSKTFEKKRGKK

[20] = biological target: T5, Aurora kinase A (Homo sapiens) (UniProt O14965); details: at 0.1 µM;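 note: each reported value is a mean percent inhibition of Aurora-A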
T5 sequence (whole entry): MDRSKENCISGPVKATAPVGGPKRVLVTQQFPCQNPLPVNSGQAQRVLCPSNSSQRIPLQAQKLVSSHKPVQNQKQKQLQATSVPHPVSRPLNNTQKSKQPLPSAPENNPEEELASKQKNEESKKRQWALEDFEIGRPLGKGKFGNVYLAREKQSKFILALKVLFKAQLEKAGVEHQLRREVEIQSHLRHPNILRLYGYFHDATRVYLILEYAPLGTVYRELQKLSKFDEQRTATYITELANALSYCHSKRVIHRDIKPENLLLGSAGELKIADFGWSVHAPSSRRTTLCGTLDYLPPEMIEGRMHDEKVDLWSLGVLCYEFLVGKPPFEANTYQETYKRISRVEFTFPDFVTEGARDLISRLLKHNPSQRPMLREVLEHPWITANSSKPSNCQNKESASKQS

Activated CDC42 kinase 1 (Homo sapiens), sequence (Q07912 whole entry, looked up): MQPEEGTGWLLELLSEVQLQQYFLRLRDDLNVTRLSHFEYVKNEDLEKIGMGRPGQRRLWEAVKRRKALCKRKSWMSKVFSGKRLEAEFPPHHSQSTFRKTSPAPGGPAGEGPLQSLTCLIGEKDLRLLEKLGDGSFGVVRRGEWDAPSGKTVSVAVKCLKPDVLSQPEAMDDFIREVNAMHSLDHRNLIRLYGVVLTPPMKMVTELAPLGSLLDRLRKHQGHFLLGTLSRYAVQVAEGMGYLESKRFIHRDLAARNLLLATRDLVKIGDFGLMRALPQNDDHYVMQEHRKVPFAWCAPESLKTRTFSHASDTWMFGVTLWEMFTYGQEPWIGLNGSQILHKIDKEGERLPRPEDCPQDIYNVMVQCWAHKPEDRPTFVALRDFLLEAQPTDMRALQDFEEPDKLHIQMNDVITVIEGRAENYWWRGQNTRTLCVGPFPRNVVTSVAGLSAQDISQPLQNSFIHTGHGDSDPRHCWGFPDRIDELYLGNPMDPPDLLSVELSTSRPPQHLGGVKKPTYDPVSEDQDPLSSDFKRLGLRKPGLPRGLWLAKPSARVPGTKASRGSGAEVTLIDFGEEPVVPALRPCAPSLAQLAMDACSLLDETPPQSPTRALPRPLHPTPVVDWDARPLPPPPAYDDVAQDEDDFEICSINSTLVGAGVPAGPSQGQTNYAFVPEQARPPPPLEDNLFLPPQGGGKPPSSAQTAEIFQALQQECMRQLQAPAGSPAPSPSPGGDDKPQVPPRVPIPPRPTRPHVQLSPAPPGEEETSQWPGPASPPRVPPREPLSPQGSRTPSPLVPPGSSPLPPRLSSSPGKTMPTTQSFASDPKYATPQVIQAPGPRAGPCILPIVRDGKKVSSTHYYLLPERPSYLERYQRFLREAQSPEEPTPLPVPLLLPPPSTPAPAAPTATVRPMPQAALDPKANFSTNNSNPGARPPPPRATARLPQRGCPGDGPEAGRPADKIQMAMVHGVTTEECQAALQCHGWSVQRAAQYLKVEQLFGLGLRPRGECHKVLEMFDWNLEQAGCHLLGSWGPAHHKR
High affinity nerve growth factor receptor (Homo sapiens), sequence (P04629 33-796 limits assumed): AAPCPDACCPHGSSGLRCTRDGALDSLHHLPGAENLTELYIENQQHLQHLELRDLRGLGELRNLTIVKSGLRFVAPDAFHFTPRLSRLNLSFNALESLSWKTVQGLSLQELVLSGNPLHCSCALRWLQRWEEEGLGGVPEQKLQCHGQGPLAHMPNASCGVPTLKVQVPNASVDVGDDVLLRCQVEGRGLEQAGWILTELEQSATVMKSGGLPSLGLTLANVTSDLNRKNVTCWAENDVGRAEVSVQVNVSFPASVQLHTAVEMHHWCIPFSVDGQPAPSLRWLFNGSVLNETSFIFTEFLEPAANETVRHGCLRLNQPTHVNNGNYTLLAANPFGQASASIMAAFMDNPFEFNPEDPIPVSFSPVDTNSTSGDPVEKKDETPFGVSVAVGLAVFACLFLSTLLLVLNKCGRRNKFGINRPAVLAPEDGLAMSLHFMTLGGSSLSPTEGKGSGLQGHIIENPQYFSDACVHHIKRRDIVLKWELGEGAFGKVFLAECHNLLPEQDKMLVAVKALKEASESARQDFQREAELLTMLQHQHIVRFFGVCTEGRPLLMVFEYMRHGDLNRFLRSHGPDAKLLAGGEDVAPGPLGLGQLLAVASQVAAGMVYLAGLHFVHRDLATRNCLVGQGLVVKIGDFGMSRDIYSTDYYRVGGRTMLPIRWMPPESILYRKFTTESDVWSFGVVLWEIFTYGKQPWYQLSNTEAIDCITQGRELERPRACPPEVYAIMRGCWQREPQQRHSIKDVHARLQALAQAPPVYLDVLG
BDNF/NT-3 growth factors receptor (Homo sapiens), sequence (Q16620 32-822 limits assumed): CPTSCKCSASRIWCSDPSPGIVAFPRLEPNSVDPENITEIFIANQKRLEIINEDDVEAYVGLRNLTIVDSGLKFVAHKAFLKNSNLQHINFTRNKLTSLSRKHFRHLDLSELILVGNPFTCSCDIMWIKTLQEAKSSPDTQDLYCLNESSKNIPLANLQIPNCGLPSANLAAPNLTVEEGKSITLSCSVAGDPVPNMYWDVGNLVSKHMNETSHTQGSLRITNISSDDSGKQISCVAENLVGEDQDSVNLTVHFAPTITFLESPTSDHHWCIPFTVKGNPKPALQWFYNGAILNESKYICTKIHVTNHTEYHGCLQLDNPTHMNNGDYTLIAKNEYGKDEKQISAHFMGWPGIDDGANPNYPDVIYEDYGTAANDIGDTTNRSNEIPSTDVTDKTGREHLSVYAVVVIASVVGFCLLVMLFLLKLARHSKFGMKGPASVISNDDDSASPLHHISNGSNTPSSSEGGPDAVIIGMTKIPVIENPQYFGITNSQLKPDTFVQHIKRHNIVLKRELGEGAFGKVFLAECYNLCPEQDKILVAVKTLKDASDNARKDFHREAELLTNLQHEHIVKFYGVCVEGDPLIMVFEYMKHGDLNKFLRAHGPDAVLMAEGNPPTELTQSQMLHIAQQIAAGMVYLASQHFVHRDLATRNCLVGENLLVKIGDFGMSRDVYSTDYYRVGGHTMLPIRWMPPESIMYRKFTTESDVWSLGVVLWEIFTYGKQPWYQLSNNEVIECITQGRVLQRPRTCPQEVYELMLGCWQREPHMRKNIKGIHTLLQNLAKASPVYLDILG
Non-receptor tyrosine-protein kinase TYK2 (Homo sapiens), sequence (P29597 whole entry): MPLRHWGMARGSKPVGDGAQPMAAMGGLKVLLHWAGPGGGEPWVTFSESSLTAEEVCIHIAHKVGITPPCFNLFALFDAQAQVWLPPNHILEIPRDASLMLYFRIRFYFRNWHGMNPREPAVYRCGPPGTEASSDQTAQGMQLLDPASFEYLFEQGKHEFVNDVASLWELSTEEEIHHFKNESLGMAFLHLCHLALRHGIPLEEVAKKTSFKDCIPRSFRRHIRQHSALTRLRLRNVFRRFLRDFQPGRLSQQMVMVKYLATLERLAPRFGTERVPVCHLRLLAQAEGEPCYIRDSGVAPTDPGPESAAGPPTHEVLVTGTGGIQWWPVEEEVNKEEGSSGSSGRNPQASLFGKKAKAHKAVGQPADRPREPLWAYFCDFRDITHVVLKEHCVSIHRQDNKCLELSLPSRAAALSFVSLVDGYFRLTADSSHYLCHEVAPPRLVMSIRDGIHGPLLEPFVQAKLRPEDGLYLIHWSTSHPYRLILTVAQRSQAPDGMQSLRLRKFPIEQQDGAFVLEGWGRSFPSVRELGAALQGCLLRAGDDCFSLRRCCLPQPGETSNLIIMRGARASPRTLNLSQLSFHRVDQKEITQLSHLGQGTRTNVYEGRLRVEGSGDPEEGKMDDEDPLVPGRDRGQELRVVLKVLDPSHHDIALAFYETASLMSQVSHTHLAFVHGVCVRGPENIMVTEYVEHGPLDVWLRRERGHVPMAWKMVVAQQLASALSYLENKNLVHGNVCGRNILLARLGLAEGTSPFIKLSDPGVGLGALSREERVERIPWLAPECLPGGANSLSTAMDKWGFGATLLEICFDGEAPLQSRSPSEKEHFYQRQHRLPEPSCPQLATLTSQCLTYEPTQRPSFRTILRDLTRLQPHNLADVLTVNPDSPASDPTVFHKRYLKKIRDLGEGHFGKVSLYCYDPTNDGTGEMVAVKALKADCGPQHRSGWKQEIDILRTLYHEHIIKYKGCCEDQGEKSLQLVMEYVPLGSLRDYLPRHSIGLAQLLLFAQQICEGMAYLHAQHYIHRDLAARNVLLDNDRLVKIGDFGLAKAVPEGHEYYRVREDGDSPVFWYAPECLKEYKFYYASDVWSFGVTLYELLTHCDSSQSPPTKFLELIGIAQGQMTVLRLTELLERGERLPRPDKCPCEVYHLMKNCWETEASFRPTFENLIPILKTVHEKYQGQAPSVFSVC
Angiopoietin-1 receptor (Homo sapiens), sequence (Q02763 whole entry): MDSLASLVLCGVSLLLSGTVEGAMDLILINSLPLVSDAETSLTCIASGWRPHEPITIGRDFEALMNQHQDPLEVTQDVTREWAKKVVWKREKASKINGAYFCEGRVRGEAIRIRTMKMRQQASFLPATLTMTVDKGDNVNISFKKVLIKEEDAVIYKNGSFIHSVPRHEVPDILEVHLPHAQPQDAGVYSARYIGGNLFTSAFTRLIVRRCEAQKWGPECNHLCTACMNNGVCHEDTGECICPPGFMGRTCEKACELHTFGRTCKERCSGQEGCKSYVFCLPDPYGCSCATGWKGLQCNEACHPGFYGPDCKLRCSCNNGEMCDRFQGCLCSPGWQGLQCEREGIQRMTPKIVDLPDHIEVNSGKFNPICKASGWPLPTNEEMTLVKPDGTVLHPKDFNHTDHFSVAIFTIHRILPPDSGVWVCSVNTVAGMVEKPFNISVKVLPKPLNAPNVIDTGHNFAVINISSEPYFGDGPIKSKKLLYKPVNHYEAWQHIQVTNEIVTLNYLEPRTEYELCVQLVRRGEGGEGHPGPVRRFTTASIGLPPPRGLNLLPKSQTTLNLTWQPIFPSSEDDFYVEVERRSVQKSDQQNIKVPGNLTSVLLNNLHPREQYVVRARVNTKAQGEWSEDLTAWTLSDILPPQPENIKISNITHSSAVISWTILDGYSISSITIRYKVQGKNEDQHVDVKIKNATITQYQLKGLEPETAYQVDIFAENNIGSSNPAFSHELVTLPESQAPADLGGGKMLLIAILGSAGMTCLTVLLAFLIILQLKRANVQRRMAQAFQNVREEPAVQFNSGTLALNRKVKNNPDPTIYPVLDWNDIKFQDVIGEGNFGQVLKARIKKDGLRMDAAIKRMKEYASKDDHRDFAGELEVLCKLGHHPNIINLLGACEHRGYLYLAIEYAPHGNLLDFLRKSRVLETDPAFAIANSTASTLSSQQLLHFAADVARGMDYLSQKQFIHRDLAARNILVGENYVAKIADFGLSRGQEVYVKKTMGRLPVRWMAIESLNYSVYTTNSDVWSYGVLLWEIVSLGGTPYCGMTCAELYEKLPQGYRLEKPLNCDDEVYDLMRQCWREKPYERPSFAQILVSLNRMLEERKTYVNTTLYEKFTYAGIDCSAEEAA

Structure (SMILES) | inhibition [1] [%] | inhibition [2] [%] | inhibition [3] [%] | inhibition [4] [%] | inhibition [5] [%] | inhibition [6] [%] | inhibition [7] [%] | inhibition [8] [%] | inhibition [9] [%] | inhibition [10] [%] | inhibition [11] [%] | inhibition [12] [%] | inhibition [13] [%] | inhibition [14] [%] | inhibition [15] [%] | inhibition [16] [%] | inhibition [17] [%] | inhibition [18] [%] | inhibition [19] [%] | inhibition [20] [%]
FC(F)(F)c1ccc(-c2nn3ncccc3c2-c2ccnc(Nc3ccc4c(c3)OCCO4)n2)cc1 | 0.25 | 3.97 | 5.21 | 9.11 | 33.8 | 6.18 | 22.2 | 6.74 | 8.14 | -1.21 | 0.14 | 1.21 | 3.15 | 1.88 | 4.32 | 6.36 | 4.7 | 3.04 | 2.98 | -2.66
CC(C)c1ccc(Nc2nccc(-c3cnn4ncccc34)n2)cc1 | 9.02 | 2.28 | 7.14 | 2.92 | 4.32 | 5.68 | 49.3 | 0.39 | 2.14 | 3.65 | 7.94 | 2.01 | 6.18 | 3.36 | 9.1 | 1.69 | 3.04 | -0.82 | 22.2 | 6.2
CCOc1nccc2c1nc(-c1nonc1N)n2CC | 1.57 | 3.96 | 5.87 | 2.25 | 8.59 | 2.63 | 20.1 | 3.04 | 7.54 | -1.22 | 3.61 | -0.99 | 5.51 | 1.31 | 5.16 | 4.89 | 5.69 | -0.93 | 6.96 | 0.6
O=S(=O)(CCOCc1ccc(-c2ccc3ncnc(Nc4ccc(OCc5cccc(F)c5)c(Cl)c4)c3c2)o1)c1ccccc1 | 1.2 | 0.41 | 0.9 | 3.25 | 2.48 | 1.59 | 5.35 | -0.03 | -0.95 | -0.1 | 3.9 | 2.42 | 2.72 | 0.35 | 0.31 | -0.26 | 2.63 | -3.63 | 11 | 1.6
COc1cc2ncnc(Nc3ccc4c(cnn4Cc4ccccc4)c3)c2cc1OC | 0.48 | 3.95 | 17.7 | 4.78 | 10.2 | 7.1 | 35.6 | 0.51 | 4.91 | 0.45 | 2.18 | 2.13 | 3.38 | 1.5 | 2.59 | 0.73 | 4.56 | -1.09 | 13.2 | 1.22
NC(=O)c1sc(-n2cnc3ccccc32)cc1OCc1ccccc1Br | -0.37 | 4.6 | 4.76 | 2 | 6.42 | 2.8 | 18.9 | 0.68 | 1.87 | 1.54 | 5.34 | 3.05 | 4.07 | 1.79 | 3.41 | 3.34 | 5.57 | -1.33 | 13 | 3.86
Cc1cc(-c2ccccn2)cc(C)c1/C=C/c1cncc(-c2nn[nH]n2)c1 | -0.42 | 4.67 | 12.4 | 2.01 | 8.32 | 9.02 | 50.8 | 0.32 | 2.33 | 2.23 | 10 | 3.94 | 4.13 | 1.49 | 2.54 | 2.93 | 4.47 | -2.23 | 9.95 | 1.9
Cc1ccc2c(-c3ccnc(Nc4cccc(C(F)(F)F)c4)n3)c(-c3ccccc3)nn2n1 | -5.34 | 8.8 | 38.3 | 3.55 | 8.11 | 2.78 | 19.5 | 0.98 | 2.35 | 1.79 | 7.09 | 4.09 | 5.15 | 2.41 | 5.05 | 6.16 | 17.2 | -1.28 | 10.6 | 1.82
COc1cccc(-n2ncc3c(N/N=C/c4ccc(S(C)(=O)=O)cc4)ncnc32)c1 | -1.66 | -0.19 | 10.4 | 7.64 | 31.4 | 10.4 | 20 | 1.34 | 1.96 | 4.94 | 5.3 | 6.69 | 19.3 | 6.62 | 22.3 | 0.02 | 12.4 | -0.06 | – | 6.42
NS(=O)(=O)c1cccc(Nc2cc(-c3ccc(F)cc3)n[nH]2)c1 | -1 | 3.27 | 6.08 | 0.52 | 4.79 | 2.68 | 16.2 | 0.5 | 2.57 | 2.83 | 19.2 | 4.73 | 26.1 | 6.62 | 27.9 | 3.74 | 3.31 | -3.9 | – | 1.29
C[C@@H](Oc1cc(-n2cnc3ccc(OCC4CCN(C)CC4)cc32)sc1C(N)=O)c1ccccc1C(F)(F)F | 0.25 | -1.52 | -0.1 | 5.78 | 32.4 | 3.21 | 30.3 | 5.42 | 46.1 | -0.37 | 0.72 | -0.51 | 1.01 | -0.61 | 0.64 | -1.27 | 1.35 | 2.67 | 1.44 | -0.53
